High-throughput results: PubChem, National Center for Advancing Translational Sciences (NCATS)
PLK1 PBD block: blocks phosphopeptide binding to human PLK1 polo-box domain | P53350 | Potency, µM, without a hit: max response, negative = inhibition, actives largely listed as inhibitors | Plk1 PBD binding of FITC phosphopeptide, fluorescence polarization | 360,000 tested, 2.8% active; also: potency is read from the fitted curve at half-maximal effect; series mostly up to about 57 µM; % is scaled to controls: 0 for no effect and ±100 for the full control effect; nearly all actives have a fitted effect of over 65% in size
Target sequence (P53350 whole entry, looked up, the tested form may be a part): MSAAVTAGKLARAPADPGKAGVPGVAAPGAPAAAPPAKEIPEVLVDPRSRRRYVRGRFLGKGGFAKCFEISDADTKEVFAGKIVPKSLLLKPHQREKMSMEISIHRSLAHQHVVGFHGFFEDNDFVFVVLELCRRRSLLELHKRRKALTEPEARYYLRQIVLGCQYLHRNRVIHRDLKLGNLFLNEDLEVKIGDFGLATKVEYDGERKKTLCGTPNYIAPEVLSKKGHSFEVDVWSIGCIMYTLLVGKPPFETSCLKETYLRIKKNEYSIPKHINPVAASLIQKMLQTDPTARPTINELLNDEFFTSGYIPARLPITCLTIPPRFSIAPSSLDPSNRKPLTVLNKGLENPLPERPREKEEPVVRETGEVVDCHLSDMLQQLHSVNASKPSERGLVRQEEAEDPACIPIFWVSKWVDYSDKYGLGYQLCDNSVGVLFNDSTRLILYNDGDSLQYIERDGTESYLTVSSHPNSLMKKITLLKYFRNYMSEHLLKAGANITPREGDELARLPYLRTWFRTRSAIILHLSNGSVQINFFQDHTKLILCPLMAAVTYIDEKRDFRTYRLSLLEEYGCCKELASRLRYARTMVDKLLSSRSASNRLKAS
G9a block: inhibitors of human histone lysine methyltransferase G9a. Q96KQ7. G9a H3K9 monomethylation, AlphaScreen, 2 h. Potency, µM (series often up to 102 µM), inactives show at the top dose activity, negative = inhibition, most hits filed as inhibitors. 350,000 tested, 8.8% active. AID 504332; also: potency is read from the fitted curve at half-maximal effect; % is scaled to controls: 0 for no effect and ±100 for the full control effect; nearly all actives have a fitted effect of over 75% in size
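AlphaScreen detection with an anti-monomethyl H3K9 antibody quantified product after a 2 h room-temperature reaction containing 500 nM biotinylated H3K9 peptide, 20 µM SAM and 20 nM enzyme, which had been preincubated 15 min with compound.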
BAZ2B inh: BAZ2B (human) inhibition. Q9UIF8. AlphaScreen BAZ2B-H3K14Ac peptide displacement. Potency, µM (top dose mostly 114 µM), inactives show top-dose activity change, negative = inhibition, most hits filed as inhibitors. 360,000 tested, 4.4% active. AID 504333; also: potency is read from the fitted curve at half-maximal effect; % is scaled to controls: 0 for no effect and ±100 for the full control effect; nearly all actives have a fitted effect of over 60% in size
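BAZ2B (50 nM) with biotin-H3(5-23)K14Ac peptide (50 nM) in PBS pH 7.4, 0.01% Tween-20, preformed 30 min, then compound 30 min at room temperature; top concentration 110uM. AlphaScreen streptavidin donor/nickel chelate acceptor beads (10 ug/mL final), 20 min dark, signal read.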
JMJD2A Tudor: JMJD2A Tudor domain (human) inhibition | AlphaScreen JMJD2A-Tudor / H3K4me3 peptide binding | O75164 | Potency, µM (highest dose often 114 µM), for the others: at the top dose activity change, negative = inhibition, actives largely listed as inhibitors | 390,000 tested, 4.4% active; also: potency is read from the fitted curve at half-maximal effect; % is scaled to controls: 0 for no effect and ±100 for the full control effect; nearly all actives have a fitted effect of over 50% in size
PI5P4K alpha inh: inhibitors of human PI5P4K alpha; P48426; PI5P4Kalpha enzyme, ADP-Glo luminescence, 60 min; stronger effect = lower value; max response, %; 330,000 tested, 1.2% active; active = max response of -50% or lower; inconclusive = between -30% and -50%; inactive = -30% or higher; also: value at the top dose of about 77 µM; % is scaled to controls: 0 for no effect and ±100 for the full control effect
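ADP-Glo luminescence end-point after a 60 min room-temperature kinase reaction. PI5P4Kalpha and substrate in HEPES pH 7.4 buffer with EGTA, 0.1% CHAPS and 5% DMSO; ATP at 5 microM final.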
HP1b binding inh: HP1-beta chromodomain-methylated histone interaction inhibition; P83916; AlphaScreen HP1-beta / biotin-H3K9me3 peptide binding; Potency, µM (highest dose often 114 µM), for inactives: top-dose activity change, negative = inhibition, hits mostly inhibitors; 390,000 tested, 0.56% active; AID 540317; also: potency is read from the fitted curve at half-maximal effect; nearly all actives have a fitted effect of over 70% in size
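AlphaScreen: HP1-beta (50 nM) preformed 30 min with biotin-H3(1-18)K9me3 peptide (50 nM) in PBS pH 7.4, 0.01% Tween-20. Compound added for 30 min at RT, then streptavidin donor/nickel chelate acceptor beads (10 ug/mL) for 30 min.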
* hit, by the source's call; ? = inconclusive; / = not tested or not shown; [ ] = dose if it differs, or a comment. Sampled rows, rich in hits. Any-hit rate of the full collection: about 12%. Unless noted, calls follow the shape of the dose curve; as a rule, active = well fitted curve in the direction sought with a large enough effect; inconclusive = small, poorly fitted or top-dose-only effect, or another doubt; inactive = no such curve, though single readings can be large; an effect the other way counts as inactive or inconclusive.

SMILES	PLK1 PBD block	G9a block	BAZ2B inh	JMJD2A Tudor	PI5P4K alpha inh	HP1b binding inh
O=C(O)CCCNc1ccc(S(=O)(=O)Nc2ccccc2C(=O)O)cc1C(=O)O	1%	50µM*	?	-34%	/	8%
N=c1oc2c3c4c(cc2cc1C(=O)Nc1ccccc1)CCCN4CCC3	3.4µM*	19%[59 µM]	21%	25%	2	140%
C=CCN1C(=O)/C(=C\c2ccco2)C(C(=O)OC)=C1C	2%	?	45µM*	?	-1	-12%
O=C(O)c1cc(N/N=C/C(Cl)=C/c2ccccc2)ccc1Cl	?	35µM*	35µM*	-30%	1	9%
COc1ccc2c(c1)CCc1cnoc1-2	-3%	/	/	10%	-8	49%
Cn1c(=O)c2cc(S(=O)(=O)NC(Cc3ccccc3)C(=O)NCc3ccco3)ccc2n(C)c1=O (configuration not stated)	-2%	63µM*	-34%	-12%	6	34%
O=C1OC(c2ccccc2)/C(=C(/O)c2ccc(Cl)cc2)C1=O (configuration not stated)	-22%	-4%[12.7 µM]	?	25µM*	2	-6%
COc1ccc(N2C(=NC(=O)C3CCCCC3)SC3CS(=O)(=O)CC32)c(OC)c1 (configuration not stated)	12µM*	66%	-28%	28µM*	0	6%
CCCOc1ccc(C(=O)Nc2ccc(S(=O)(=O)Nc3cc(C)nc(C)n3)cc2)cc1	-2%	-25%	-17%	-15%	3	42%
O=C(Nc1cccc(S(=O)(=O)Nc2ccccc2F)c1)c1ccc2ccccc2n1	1.9µM*	2.8µM*	?	25µM*	?	?
O=C(Nc1nnc(C2CC2)s1)C1CC(=O)N(c2ccc3c(c2)OCCO3)C1 (configuration not stated)	-16%	-14%[59 µM]	50µM*	45µM*	?	-27%
COc1ccc(OCC(=O)Nc2cc(-c3ccccc3F)nn2-c2ccccc2)cc1	/	7%[59 µM]	6%	-1%	/	22%[57 µM]
COc1cccc(-c2cc(C(F)(F)F)c(C#N)c(=O)[nH]2)c1	24µM*	4%	10%	?	-25	26%
CC(C)(C)OC(=O)N1CCC(NC(=O)c2nc[nH]c2C(=O)N2CCN(c3ccccc3)CC2)CC1	-4%	/	/	-15%	-3	39%
Cc1c(Cl)cccc1NC(=O)CCS(=O)(=O)c1cccc2nsnc12	/	0%[59 µM]	-1%	6%	/	16%
Cc1cccc(N2CCN(C(=O)Cn3cnc4sc(C)c(S(=O)(=O)N5CCN(c6ncccn6)CC5)c4c3=O)CC2C)c1 (configuration not stated)	/	-8%[59 µM]	-3%	-27%	/	-3%
O=c1cc(O)c2c(=O)n(C3CCCCC3)c3ccccc3c2o1	-3%	?	?	-31%	/	30%
O=S(=O)(NCc1cccnc1)c1cccc2nsnc12	-10%	32µM*	5%	-9%	/	11%
CCOC(=O)c1[nH]cnc1C(=O)Nc1ccccn1	-9%	?	79µM*	-88%	/	28%
COc1ccc(Cl)cc1NS(=O)(=O)c1ccc(S(=O)(=O)N2CCCC2)cc1	-17%	8.9µM*	-7%	-8%	/	28%
O=C(Cc1cccc(NC(=O)C2CCN(C(=O)C3CCCCC3)CC2)c1)Nc1cccc(C(=O)N2CCCCC2)c1	-16%	/	/	-16%	-10	34%
Cc1cc(C)c(C)c(C(=O)CSc2nnc(C)c(=O)[nH]2)c1C	/	50µM*	-5%	/	/	/
O=S(=O)(NC(=S)NC1CCCCC1)c1ccccc1	-17%	25µM*	-36%	-18%	-8	19%
COc1ccc(C(=O)NC(=S)Nc2ccc(N3CCOCC3)cc2)cc1Cl	-1%	25µM*	22µM*	25µM*	1	?
CCCCn1cnc2cc(NC(=O)c3cc(OC)c(OC)c(OC)c3)ccc21	/	-30%[59 µM]	-30%	-6%	/	11%
SMILES	PLK1 PBD block	G9a block	BAZ2B inh	JMJD2A Tudor	PI5P4K alpha inh	HP1b binding inh
Cc1ccc(C)c(CN2C(=O)c3ccccc3Sc3ccc(C(=O)NCc4ccco4)cc32)c1	/	-5%[59 µM]	-9%	-22%	/	20%
O=C(NNc1ccccc1C(F)(F)F)c1sccc1Cl	/	/	/	-10%	/	50%
Cc1cccc(Nc2nc(N)nc(N)c2N=O)c1	-4%	/	/	-30%	-51*	1%[57 µM]
CCOC(=O)C1CCN(S(=O)(=O)c2cc(C(=O)N3CCCCC3)ccc2OC)CC1	1%	45%	0%	-12%	-1	17%
Cc1cc(C)c(S(=O)(=O)Nc2ccc(-c3ccc(N4CCCCC4)nn3)cc2)c(C)c1	/	-24%[59 µM]	-14%	-30%	/	10%[57 µM]
O=C1Cc2cc(S(=O)(=O)N3CCN(c4ccc(Cl)cc4)CC3)ccc2N1	/	/	/	-34%[229 µM]	/	/
O=C(COC(=O)Cc1cccc(C(F)(F)F)c1)NC1CC1	-10%	7%	-8%	7%	-1	57%
O=C1c2ccccc2-c2onc3c(NCCO)cc(NC4CCCCC4)c1c23	/	2.2µM*	3.5µM*	7.9µM*	/	?
Cc1cccc2cc3c(N)c(C(=O)N4CCc5ccccc54)sc3nc12	1%	1.4µM*	-7%	-22%	0	25%
COc1ccc(C(c2nnnn2C2CCCC2)N2CCc3ccccc3C2)cc1OC (configuration not stated)	0%	-6%[59 µM]	?	-33%	5	29%
COc1ccc(-c2nc(C)c(C(C)=O)n2O)cc1OC	-1%	?	?	-16%	3	31%
CN(C)c1ccc(C(CNS(=O)(=O)c2ccc(F)cc2)N2CCCC2)cc1 (configuration not stated)	/	-6%[59 µM]	?	?	/	10%
Cc1cnc(CNc2ccnc(-c3ccccc3C(F)(F)F)n2)cn1	/	3%[0.501 µM]	/	/	/	/
Nc1ncnc(N)c1NC(=O)c1cc(Cl)c(OCc2ccccc2)c(Cl)c1	-5%	/	/	/	1	/
Cc1nc(NS(=O)(=O)c2cccs2)c2c3c(sc2n1)CCC3	-18%	79µM*	?	-5%[57.1 µM]	-2	56%
NC(=O)CC[C@@H]1NC(=O)[C@H](CO)NC(=O)c2cc([N+](=O)[O-])cc(I)c2OCC[C@@H](C(N)=O)NC1=O	-4%	45µM*	-5%	-29%	-2	17%
CCN1C(=NCc2cc(OC)c(OC)c(OC)c2)N[C@@H](c2ccccc2)[C@H](C(=O)OC)[C@H]1C	/	?	-3%	/	/	/
COc1ccc(OC)c(C2C(C(=O)c3sc(C)nc3C)=C(O)C(=O)N2CCN2CCOCC2)c1 (configuration not stated)	-4%	45µM*	2%	-10%	1	39%
